Test results as given in PubChem BioAssay (Tox21).
A number with no mark means an inactive call. Results filed as inconclusive are left out. Where a call stands in place of a potency, no number is given. Active and inactive are the calls of the source. Unless noted, the call rests on the fitted dose curve; in most records, active means well fitted curve in the direction sought with a large enough effect in the repeat runs; inconclusive means weak or mixed curves; inactive means no such curve, though single readings can be large; an effect the other way counts as inactive or inconclusive.

What was measured:
[1] = A CellTox Green Cytotoxicity Assay to monitor cytotoxicity in HepG2 cells - 8 hour (AID 1224890); further: nearly all actives have a fitted effect of over 45% in size
Procedure, shortened: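 HepG2 cells, 600/well, preincubated 5 h with CellTox Green dye, then exposed to Tox21 compounds in DMSO at 37 C for up to 40 h. Dead-cell DNA fluorescence read at the indicated time point.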

[2] = qHTS assay to identify small molecule antagonists of the estrogen receptor alpha (ER-alpha) signaling pathway using the BG1 cell line in the presence of 0.1 nM 17-beta-estradiol - cell viability counter screen (AID 1259241); further: nearly all actives have a fitted effect of over 40% in size
Procedure, shortened: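 Following 5 days in phenol red-free medium with charcoal-stripped serum, VM7Luc4E2 cells received test compounds alongside 0.1 nM 17beta-estradiol (final) at 37C for 22 hr. Live cells were then quantified via protease-substrate fluorescence.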

[3] = qHTS assay to identify small molecule antagonists of the androgen receptor (AR) signaling pathway using the MDA cell line in the presence of 0.5 nM R1881 - cell viability counter screen (AID 1259242); further: nearly all actives have a fitted effect of over 45% in size; further: potency means the concentration at half of the fitted maximal effect
Procedure, shortened: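 MDA-kb2 cells (MMTV-luciferase, AR/GR responsive) were treated with compounds plus 0.5 nM R1881 (final) for 16 hr at 37C, 0% CO2. Viability was then read in the same wells as live-cell protease fluorescence (CellTiter-Fluor, 30 min).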

[4] = target: Estrogen receptor (Homo sapiens) (UniProt P03372); assay: qHTS assay to identify small molecule antagonists of the estrogen receptor alpha (ER-alpha) signaling pathway using the BG1 cell line in the presence of 0.1 nM 17-beta-estradiol (AID 1259244); further: nearly all actives have a fitted effect of over 50% in size; further: potency means the concentration at half of the fitted maximal effect
Procedure, shortened: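 VM7Luc4E2 cells (endogenous full-length ER-alpha, 4×ERE-luciferase), kept 5 days in phenol red-free, charcoal-stripped FBS medium; 4,000 cells/well. Compounds added with 0.1 nM (final) 17beta-estradiol, 22 hr at 37C; luminescence read with ONE-Glo after 30 min.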

[5] = qHTS assay to identify small molecule HDAC inhibitors (AID 1259364); further: nearly all actives have a fitted effect of over 45% in size; further: potency means the concentration at half of the fitted maximal effect
Procedure, shortened: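 Wild-type HCT-116 cells, plated overnight at 37 C, exposed to compounds 2 hr at 37 C; luminogenic HDAC-Glo substrate then added 30 min at room temperature. Luminescence reports relative endogenous class I/II HDAC activity.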

[6] = qHTS assay to identify small molecule HDAC inhibitors - cell viability counter screen (AID 1259365); further: series mostly up to about 92 µM; nearly all actives have a fitted effect of over 50% in size
Procedure, shortened: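 HCT-116 wild-type, overnight attachment; 2hr drug exposure, 37C; CellTiter-Glo luminescent ATP readout after 30min RT.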

[7] = qHTS assay to identify small molecule agonists of the sonic hedgehog signaling (Shh) pathway - cell viability counter screen (AID 1259366); further: nearly all actives have a fitted effect of over 50% in size
Procedure, shortened: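 Compounds in DMSO were pin-transferred onto 3T3 Gli1-Luc cells that had settled 4hr; plates then stood 24hr at 37C and 5% CO2. One hour before the end, CellTiter-Fluor was added and fluorescence recorded.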

[8] = qHTS assay to identify small molecule antagonists of the sonic hedgehog signaling (Shh) pathway - cell viability counter screen (AID 1259367); further: nearly all actives have a fitted effect of over 55% in size
Procedure, shortened: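 After a 4 hr settling period, 3T3 Gli1-Luc cells were treated with DMSO-dissolved chemicals and conditioned medium, kept 24 hr at 37C in 5% CO2, and assayed for viability by CellTiter-Fluor fluorescence following 1 hr reagent incubation.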

[9] = qHTS assay to identify small molecule antagonists of the sonic hedgehog signaling (Shh) pathway (AID 1259369; calls by dose curve; further: nearly all actives have a fitted effect of over 45% in size; further: potency means the concentration at half of the fitted maximal effect)
Procedure, shortened: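 NIH/3T3-derived Gli1-Luc reporter cells plated 4 h, dosed with compound, then stimulated with conditioned medium for 24 h at 37 C. Firefly luciferase luminescence read after 30 min with detection reagent at room temperature.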

[10] = qHTS assay to identify small molecule agonists of the androgen receptor (AR) signaling pathway in the presence of an antagonist - cell viability counter screen (AID 1259379); further: nearly all actives have a fitted effect of over 25% in size; further: potency means the concentration at half of the fitted maximal effect
Procedure, shortened: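 MDA-kb2 cells (MMTV-luciferase, AR/GR), 3,000/well, 5 h attachment, then 3.0 µM nilutamide (final) and compounds at 15 concentrations. Viability by CellTiter-Fluor fluorescence after 16 h at 37 °C, 0% CO2, in the reporter wells.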

[11] = qHTS assay to identify small molecule agonists of the estrogen receptor beta (ER-beta) signaling pathway - cell viability counter screen (AID 1259380); further: nearly all actives have a fitted effect of over 30% in size; further: potency means the concentration at half of the fitted maximal effect
Procedure, shortened: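 ER-beta-UAS-bla HEK293T cells in medium with 2% charcoal-stripped FBS, pre-incubated 6 hr, then treated 16 hr at 37C. Cytotoxicity read in the same wells by CellTiter-Glo luminescence after 30 min at room temperature.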

[12] = qHTS assay to identify small molecule antagonists of the estrogen receptor beta (ER-beta) signaling pathway - cell viability counter screen (AID 1259382); further: series mostly up to about 92 µM; nearly all actives have a fitted effect of over 55% in size
Procedure, shortened: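 ER-beta-UAS-bla HEK293T cells in 2% charcoal-stripped FBS medium, treated with compound plus 1 nM 17-beta-estradiol for 16 h at 37C. Viability read by CellTiter-Glo luminescence after 30 min at room temperature in the same wells.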

[13] = target: Estrogen receptor (Homo sapiens) (UniProt P03372); assay: qHTS assay to identify small molecule agonists of the estrogen receptor alpha (ER-alpha) signaling pathway in the presence of an antagonist (AID 1259383; calls by dose curve; further: top concentration of the series differs between compounds; nearly all actives have a fitted effect of over 15% in size)
Procedure, shortened: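 VM7Luc4E2 cells express endogenous full-length ER-alpha with an ERE-luciferase reporter and were hormone-deprived for 5 days. Compounds at 15 concentrations were added with 10.0nM ICI-182,780 for 22hr at 37C. Luminescence was read with ONE-Glo.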

[14] = qHTS assay to identify small molecule agonists or antagonists of the thyroid stimulating hormone receptor (TSHR) signaling pathway - wild type cell line counter screen (AID 1259384; calls by dose curve)
Procedure, shortened: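 Wild-type HEK293 cells were plated 18 h at 37 C/5% CO2, pin-dosed with compound plus Ro20-1724 medium, held 30 min at room temperature, then given cAMP-d2 and anti-cAMP-cryptate; fluorescence was read after 1 h. Fifteen concentrations, triplicate.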

[15] = qHTS assay to identify small molecule phospholipidosis (PLD) inducers (AID 1259344; active means well fitted curve in the direction sought with a large enough effect; an effect the other way counts as inactive or inconclusive)
Procedure, shortened: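 HepG2 cells grown on collagen I take up LipidTOX Red while exposed to compound for 24 h; after fixation they are imaged at 20x and pit metrics are extracted.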

[16] = target: Estrogen receptor beta (Homo sapiens) (UniProt Q92731); assay: qHTS assay to identify small molecule agonists of the estrogen receptor beta (ER-beta) signaling pathway (AID 1259377; active means well fitted activation curve with a large enough effect in the signal ratio in the repeat runs, not every such curve was filed as active; the % refers to the signal ratio)
Procedure, shortened: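 qHTS in ER-beta-UAS-bla HEK293T cells: 6 hr settling, then 16 hr compound at 37C, then LiveBLAzer substrate 2 h at RT before fluorescence reading.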

[17] = target: Estrogen receptor beta (Homo sapiens) (UniProt Q92731); assay: qHTS assay to identify small molecule antagonists of the estrogen receptor beta (ER-beta) signaling pathway (AID 1259378; active means well fitted inhibition curve with a large enough effect in the signal ratio in the repeat runs, not every such curve was filed as active; the % refers to the signal ratio; further: potency means the concentration at half of the fitted maximal effect)
Procedure, shortened: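 ER-beta-UAS-bla HEK293T (GripTite) cells in 2% charcoal-stripped FBS medium were preincubated 6 hr at 37C, dosed with compound, then stimulated with 1 nM E2 (final) for 16 hr; beta-lactamase reporter read by B/G FRET fluorescence after 2 hr substrate loading.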

[18] = qHTS assay to identify small molecule agonists of the sonic hedgehog signaling (Shh) pathway (AID 1259368; calls by dose curve;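 further: NIH/3T3-derived 3T3Gli1-Luc cells carrying a stable Gli1-driven firefly luciferase reporter; series mostly up to about 92 µM; nearly all actives have a fitted effect of over 15% in size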)
Procedure, shortened: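 NIH/3T3-derived 3T3Gli1-Luc cells with stably integrated Gli1-driven firefly luciferase, 2,000 cells/well, compounds added after 4 hr. Incubated 24 hr at 37C, 5% CO2; luminescence read after 30 min with luciferase reagent at room temperature.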

[19] = target: Androgen receptor (Homo sapiens) (UniProt P10275); assay: qHTS assay to identify small molecule antagonists of the androgen receptor (AR) signaling pathway using the MDA cell line in the presence of 0.5 nM R1881 (AID 1259243); further: nearly all actives have a fitted effect of over 50% in size; further: potency means the concentration at half of the fitted maximal effect
Procedure, shortened: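 MDA-kb2 cells (MMTV-luciferase, responsive to AR and GR) at 3,000/well, rested 5 h at 37C, 0% CO2, then given compounds plus 0.5 nM R1881 (final) for 16 hr. Luciferase read with ONE-Glo after 30 min at room temperature.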

[20] = target: Androgen receptor (Homo sapiens) (UniProt P10275); assay: qHTS assay to identify small molecule agonists of the androgen receptor (AR) signaling pathway in the presence of an antagonist (AID 1259381; calls by dose curve; further: nearly all actives have a fitted effect of over 15% in size)
Procedure, shortened: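 MDA-kb2 cells carrying MMTV-luciferase (AR/GR responsive), 3,000 cells/well, co-treated with 3.0 uM nilutamide final. Compounds at 15 concentrations, 16 hr at 37C without CO2. Luciferase luminescence read after 30 min with ONE-Glo.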

Chain of Estrogen receptor (Homo sapiens) (P03372 whole entry, looked up): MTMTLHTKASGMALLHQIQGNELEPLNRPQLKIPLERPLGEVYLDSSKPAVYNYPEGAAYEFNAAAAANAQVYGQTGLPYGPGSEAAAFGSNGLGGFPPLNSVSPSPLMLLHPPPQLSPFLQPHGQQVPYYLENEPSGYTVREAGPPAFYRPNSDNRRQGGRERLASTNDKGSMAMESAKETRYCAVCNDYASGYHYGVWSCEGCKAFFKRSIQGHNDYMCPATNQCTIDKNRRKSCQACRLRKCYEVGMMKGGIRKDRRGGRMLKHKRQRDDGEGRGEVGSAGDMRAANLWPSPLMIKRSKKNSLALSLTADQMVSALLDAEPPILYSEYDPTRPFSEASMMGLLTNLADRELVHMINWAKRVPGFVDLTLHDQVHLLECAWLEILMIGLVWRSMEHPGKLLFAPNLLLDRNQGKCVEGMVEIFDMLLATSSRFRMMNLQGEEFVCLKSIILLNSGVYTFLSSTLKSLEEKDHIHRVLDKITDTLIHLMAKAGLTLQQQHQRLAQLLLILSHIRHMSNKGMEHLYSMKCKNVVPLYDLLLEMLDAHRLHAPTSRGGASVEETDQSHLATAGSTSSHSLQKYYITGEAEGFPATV
Chain of Estrogen receptor beta (Homo sapiens) (Q92731 whole entry, looked up): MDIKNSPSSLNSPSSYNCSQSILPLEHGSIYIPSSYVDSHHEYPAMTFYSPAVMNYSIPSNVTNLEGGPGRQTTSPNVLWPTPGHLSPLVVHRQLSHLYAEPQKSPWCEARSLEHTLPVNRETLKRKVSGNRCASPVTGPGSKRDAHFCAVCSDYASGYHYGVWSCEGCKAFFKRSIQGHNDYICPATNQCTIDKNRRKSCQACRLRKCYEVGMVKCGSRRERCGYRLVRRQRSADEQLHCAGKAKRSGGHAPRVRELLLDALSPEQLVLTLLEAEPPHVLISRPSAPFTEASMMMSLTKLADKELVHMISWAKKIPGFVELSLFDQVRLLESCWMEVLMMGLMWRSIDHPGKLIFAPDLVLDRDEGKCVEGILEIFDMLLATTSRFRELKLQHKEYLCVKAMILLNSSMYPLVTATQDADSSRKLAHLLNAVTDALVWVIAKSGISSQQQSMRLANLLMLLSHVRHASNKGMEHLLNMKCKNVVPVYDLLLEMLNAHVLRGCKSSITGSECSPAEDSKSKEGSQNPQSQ
Chain of Androgen receptor (Homo sapiens) (P10275 whole entry, looked up): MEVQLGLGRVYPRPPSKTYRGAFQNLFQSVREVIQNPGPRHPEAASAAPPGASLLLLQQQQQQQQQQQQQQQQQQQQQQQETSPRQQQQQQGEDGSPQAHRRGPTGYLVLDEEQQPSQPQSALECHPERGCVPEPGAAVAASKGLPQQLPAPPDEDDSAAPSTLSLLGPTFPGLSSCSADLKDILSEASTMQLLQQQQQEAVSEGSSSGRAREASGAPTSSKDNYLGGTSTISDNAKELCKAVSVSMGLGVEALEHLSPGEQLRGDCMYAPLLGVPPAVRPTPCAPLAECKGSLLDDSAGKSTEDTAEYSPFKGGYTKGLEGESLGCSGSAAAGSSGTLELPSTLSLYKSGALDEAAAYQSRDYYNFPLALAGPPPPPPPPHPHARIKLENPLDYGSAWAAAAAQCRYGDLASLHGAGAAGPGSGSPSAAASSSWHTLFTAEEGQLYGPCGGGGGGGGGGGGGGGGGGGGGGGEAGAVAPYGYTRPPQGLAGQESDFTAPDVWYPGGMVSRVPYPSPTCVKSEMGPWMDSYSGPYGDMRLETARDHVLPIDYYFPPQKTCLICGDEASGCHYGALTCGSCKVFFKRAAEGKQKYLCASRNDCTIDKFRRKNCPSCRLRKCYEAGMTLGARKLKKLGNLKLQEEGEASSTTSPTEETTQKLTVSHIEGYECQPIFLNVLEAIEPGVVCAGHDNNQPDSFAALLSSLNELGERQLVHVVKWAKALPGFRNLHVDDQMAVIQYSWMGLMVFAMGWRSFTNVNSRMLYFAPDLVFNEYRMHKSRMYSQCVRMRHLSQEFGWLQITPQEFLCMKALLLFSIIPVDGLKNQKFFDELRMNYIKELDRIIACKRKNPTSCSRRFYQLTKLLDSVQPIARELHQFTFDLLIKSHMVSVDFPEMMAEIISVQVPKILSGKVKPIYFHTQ

SMILES | Potency [1] | Potency [2] | Potency [3] | Potency [4] | Potency [5] | Potency [6] | Potency [7] | Potency [8] | Potency [9] | Potency [10] | Potency [11] | Potency [12] | Potency [13] | outcome [14] | outcome [15] | Potency [16] | Potency [17] | Potency [18] | Potency [19] | Potency [20]
N#Cc1ccc(Cl)cc1 | inactive | inactive | inactive | inactive | inactive | inactive | inactive | inactive | inactive | inactive | inactive | inactive | inactive | inactive |  |  |  |  |  | 
CC(C)N(CCC(C(N)=O)(c1ccccc1)c1ccccn1)C(C)C (configuration not stated) | inactive | inactive | inactive |  | inactive | inactive | inactive | inactive | inactive | inactive | inactive | inactive |  | inactive | inactive | inactive | inactive |  |  | 
CC(C)N(C(=O)COc1nnc(C(F)(F)F)s1)c1ccc(F)cc1 | inactive | inactive | inactive | inactive | inactive | inactive | inactive | inactive |  | inactive |  | inactive | inactive | inactive |  | inactive |  | inactive |  | 
CC1(C)[C@H](C=C(Cl)Cl)[C@@H]1C(=O)O[C@@H](C#N)c1cccc(Oc2ccccc2)c1 | inactive | inactive | inactive | inactive | inactive | inactive | inactive | inactive | inactive | inactive | inactive | inactive |  | inactive |  | inactive | inactive |  |  | 
Cc1c(F)c(F)c(COC(=O)C2C(/C=C(\Cl)C(F)(F)F)C2(C)C)c(F)c1F (configuration not stated) | inactive | inactive | inactive | inactive | inactive | inactive | inactive | inactive |  | inactive |  | inactive | inactive | inactive |  | inactive | inactive | inactive |  | 
c1cc2ccc3cccc4ccc(c1)c2c34 |  |  |  |  |  |  |  |  |  |  |  |  |  |  | inactive |  |  |  |  | 
CCCCCC[N+](=O)[O-] | inactive |  | inactive |  | inactive | inactive | inactive | inactive | inactive | inactive | inactive | inactive |  | inactive |  | inactive | inactive | inactive | inactive | inactive
Nc1ccc([N+](=O)[O-])cc1[N+](=O)[O-] | inactive |  | inactive | inactive | inactive | inactive |  | inactive | inactive |  | inactive | inactive |  | inactive |  | inactive | inactive | inactive |  | inactive
ClP(Cl)(Cl)(Cl)Cl | inactive |  | inactive | inactive | inactive | inactive | inactive | inactive | inactive |  | inactive | inactive | inactive | inactive |  |  |  |  |  | 
CC(=O)CCC(C)=O | inactive |  | inactive | inactive | inactive | inactive | inactive | inactive | inactive |  | inactive | inactive | inactive | inactive |  | inactive | inactive | inactive |  | 
COC1=CC(=O)O[C@@H](CCc2ccccc2)C1 | inactive |  | inactive |  |  | inactive |  | inactive | inactive | inactive | inactive | inactive |  | inactive |  |  | inactive | inactive | 40.1 µM (active) | inactive
Clc1cccc(SC2CCNCC2)n1 | inactive |  | inactive | inactive | inactive | inactive | inactive |  | 26.6 µM (active) | inactive | inactive | inactive | inactive | inactive | inactive | inactive | inactive |  |  | 
C[N+](C)(C)CCCl | inactive |  | inactive | inactive | inactive | inactive | inactive | inactive | inactive | inactive | inactive | inactive | inactive | inactive |  | inactive | inactive | inactive | inactive | inactive
ClCc1ccccc1 | inactive |  | inactive | inactive | inactive | inactive | inactive |  | inactive |  |  | inactive | inactive | inactive |  | inactive | inactive | inactive |  | 
COC(=O)c1cncn1C(C)c1ccccc1 (configuration not stated) | inactive |  | inactive | inactive | inactive | inactive | inactive | inactive | inactive | inactive | inactive | inactive |  | inactive | inactive |  |  | inactive |  | 
CO/C=C(/C(=O)OC)c1ccccc1COc1cccc(C(F)(F)F)n1 | inactive |  | 6.85 µM (active) | 2.17 µM (active) | inactive | inactive | inactive | inactive | 0.544 µM (active) | 5.44 µM (active) | 4.85 µM (active) | inactive |  | inactive |  | inactive | 3.85 µM (active) | inactive |  | 
CCOP(=O)(OCC)SCCSCC | inactive |  | inactive | inactive | inactive | inactive | inactive | inactive | inactive | inactive | inactive | inactive | inactive | inactive |  |  | inactive | inactive |  | 
C=CC(=O)OCC(C)C | inactive |  | inactive | inactive | 19.2 µM (active) | inactive | inactive | inactive | inactive | inactive | inactive | inactive | inactive | inactive |  | inactive | inactive |  |  | 
Clc1ccc(C2(Cn3cncn3)CC(Br)CO2)c(Cl)c1 (configuration not stated) | inactive |  | inactive | 68.2 µM (active) | inactive | inactive |  | inactive | inactive | inactive | inactive | inactive |  | inactive |  | inactive |  | inactive |  | 
